LASV entry inh – blocks Lassa virus binding to or entry into cells; actives 1.2% (n = 300,000); Potency, µM (top dose mostly 37.9 µM), for the others: at the top dose activity change, negative = inhibition, usual class: inhibitors; AID 540256; Lassa virus pseudotype entry inhibition, cell reporter; calls by dose curve; tested in HEK293 cells; also: potency is read from the fitted curve at half-maximal effect; nearly all actives have a fitted effect of over 50% in size
VACV Venus inh – inhibitors of vaccinia virus (Venus reporter). AID 720580. Potency, µM (top dose mostly 36.5 µM), without a hit: at the top dose activity change, negative = inhibition, actives largely listed as inhibitors. Vaccinia virus Venus reporter expression, fluorescence. actives 0.46% (n = 330,000); calls by dose curve; tested in A549 cells; also: potency is read from the fitted curve at half-maximal effect; nearly all actives have a fitted effect of over 30% in size
MARV entry inh – Marburg virus entry inhibition; Marburg virus pseudotyped entry inhibition, cell reporter; actives 1.8% (n = 300,000); Potency, µM (titrated, usually from 37.8 µM), for inactives: top-dose activity change, negative = inhibition, actives largely listed as inhibitors; calls by dose curve; tested in HEK293 cells; also: potency is read from the fitted curve at half-maximal effect
HCMV antiviral – inhibitors of human cytomegalovirus. HFF cells, HCMV-luciferase reporter, 72 h; active compounds read low. activity change, negative = inhibition, % at 57.5 µM. actives 4.5% (n = 410,000). AID 1259415; in the data active = activity change below about -60%; inconclusive = no clear call, values can overlap the other calls; inactive = above about -39%
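After 16 h attachment at 37C, HFF cells received test compound and HCMV-luciferase (1 PFU/cell); reporter luminescence read 72 h later, data normalized against buffer-only and known inhibitor Salinomycin.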
FMDV antiviral – blocks foot and mouth disease virus | FMDV antiviral cell-based qHTS | Potency, µM (titrated, usually from 57.9 µM), inactives show at the top dose activity change, negative = inhibition, usual class: inhibitors | actives 1.2% (n = 410,000) | AID 1159524; calls by dose curve; tested in HEK293T cells; also: read-out not given here; potency is read from the fitted curve at half-maximal effect; nearly all actives have a fitted effect of over 45% in size
VACV mCherry inh – vaccinia inhibition (mCherry reporter); Vaccinia virus mCherry reporter infection, fluorescence; Potency, µM (series often up to 36.5 µM), inactives show at the top dose activity change, negative = inhibition, hits mostly inhibitors; actives 0.63% (n = 310,000); calls by dose curve; tested in A549 cells; also: potency is read from the fitted curve at half-maximal effect; nearly all actives have a fitted effect of over 35% in size
Active calls of the source: *; i = inactive; ? = inconclusive; . = not tested or not shown; ! = repeats disagree; [ ] = another dose, or the depositor's remark. Shown are actives, neighbours in structure and some others; about 6.5% of the full set was active somewhere. % is scaled to controls: 0 for no effect and ±100 for the full control effect.

SMILES | LASV entry inh | VACV Venus inh | MARV entry inh | HCMV antiviral | FMDV antiviral | VACV mCherry inh
CNc1nc(C23CC4CC(CC(C4)C2)C3)cs1 | . | . | . | 8.2 | -12.6% | .
CCCCCC(=O)Nc1nc(C)c(-c2csc(Nc3cc(Cl)ccc3OC)n2)s1 | . | ? | . | -36.3 | -17.5% | ?
Cc1[nH]c2ccccc2c1/C=C/c1c[nH]c2ccccc12 | . | 8.4% | . | . | . | 22.6%
CC(=O)Nc1ccc(S(=O)(=O)Oc2ccc(C(=S)N3CCC(O)CC3)cc2)cc1 | 4.5% | -15.2% | ? | -72.4* | ? | -8.4%
CC1(C(=O)NCc2ccc(C(F)(F)F)cc2)CCN1C1Cc2ccccc2C1 (centres undefined) | . | -12.5% | . | -2.1 | ? | 0.9%
CCc1cc(=O)oc2cc(C)c(CN3CCC[C@@H](C)C3)c(O)c12 | . | . | 14.3% | . | . | .
O=C(CCCN1CC=C(N2C(=O)N=C3C=CC=CC32)CC1)c1ccc(F)cc1 (centres undefined) | . | . | -2.4% | . | . | .
OCCCNc1c2ccccc2nc2ccccc12 | ? | 10µM* | 7.08µM* | -102.0* | -10.1% | 11.2µM*
O=C(Nc1ccccc1N1CCN(C(=O)c2ccccc2)CC1)c1ccc([N+](=O)[O-])o1 | -14.6%[46.1 µM] | ? | ? | ? | 0.0% | 11.2µM*
CCOC(=O)N1CCN(S(=O)(=O)c2ccc(C(=O)Nc3sc4c(c3C(=O)OC)CCN(C)C4)cc2)CC1 | -10.4%[46.1 µM] | ? | ? | -61.8* | -12.0% | -4.8%
CCCN(CCC)[C@H]1CCc2c(F)ccc(O)c2C1 | 17.3% | . | 11.2µM* | . | . | .
CN(C)C(CNc1ncnc2sc3c(c12)CCCCC3)c1ccco1 (centres undefined) | -21.4% | -5.1% | ? | -67.5* | ? | -8.9%
O=C(Nc1ccc2nc3n(c(=O)c2c1)CCCCC3)c1c(F)ccc([N+](=O)[O-])c1F | ? | ? | 7.08µM* | -100.4* | 10µM* | ?
Cn1c(=O)c2nc(SCC(=O)Nc3cc(Cl)ccc3Cl)n(C)c2n(C)c1=O | -1.3%[46.1 µM] | -21.2% | . | 2.6 | -13.5% | -19.2%
Cc1ccc(-n2nc3ccc(NC(=S)NC(=O)/C=C/c4ccco4)cc3n2)cc1 | ? | -8.2% | 25.1% | -68.4* | 9.5% | -10.0%
COc1ccc2cc(C(=O)O)ccc2c1 | 7.0% | . | 13.2% | 90.1 | 11.3% | .
C/C(=N\Nc1nc2ccccc2[nH]1)c1ccc2c(c1)OCCO2 | ? | -13.3% | ? | -3.3 | -23.6% | -21.8%
Cc1cnc(C)cn1 | . | -10.6% | . | . | . | -18.6%
O=C(CSc1nccn1-c1cccc(Cl)c1)Nc1cccc(C(F)(F)F)c1 | -6.8%[46.1 µM] | -3.7% | . | 17.6 | -14.2% | i
CCN1CCc2nc(N)oc2CC1 | -19.0% | -13.7% | ? | -70.0* | -16.1% | -7.2%
C[C@H](N)CCCP(=O)(O)O | . | -15.7% | . | . | -11.3% | -10.5%
COc1ccc(N2CCN(C(=O)CNC(=O)c3cccc(Br)c3)CC2)cc1 | -0.3% | -10.1% | 0.5%[46.1 µM] | -35.9 | 3.1% | -20.4%
CCS(=O)(=O)c1ncc(Cl)c(C(=O)Nc2c(C(=O)c3ccc(C)cc3)oc3ccccc23)n1 | 1.5%[46.1 µM] | -9.6% | -0.2%[46.1 µM] | 4.2 | -28.6% | -23.2%
CCn1cc(C(=O)NCc2ccc(Cl)cc2)c(=O)c2cc(S(=O)(=O)N(C)C3CCCCC3)ccc21 | ? | ? | 2.82µM* | -2.6 | 10.1% | -3.8%
COc1cc(NC(=O)CN2C(=O)C(=O)N(C3CCCC3)C2=O)cc(OC)c1 | . | . | . | -99.3* | -15.2% | .
SMILES | LASV entry inh | VACV Venus inh | MARV entry inh | HCMV antiviral | FMDV antiviral | VACV mCherry inh
COc1ccc(/C=C2\SC(=S)N(CCC(=O)Nc3ccc(O)cc3)C2=O)cc1 | ? | 15.7% | 12.2% | -5.2 | 61.3% | -15.3%
Cc1nc2ccc(NC(=O)CCS(=O)(=O)c3ccc(Cl)cc3)cc2s1 | -22.1% | -24.0% | ? | ? | ? | ?
COc1ccc(CNC(=O)C(=O)NCC(c2cccs2)S(=O)(=O)c2ccc(C)cc2)cc1 (centres undefined) | -24.7%[46.1 µM] | -4.3% | . | -16.3 | ? | -14.1%
COCc1c(C(=O)OCc2nc(N)nc(Nc3ccccc3C)n2)oc2ccccc12 | ? | . | 23.1µM* | -19.1 | -5.4% | .
CCCCN(CC)CCCNC(=S)Nc1ccc2nc(N3CCN(C)CC3)cc(C)c2c1 | ? | -9.1% | 2.51µM* | -37.1 | -17.6% | -19.0%
C[C@@]12C(=O)N(CC3CCCO3)CC(=O)N1[C@H]1c3cc(Cl)ccc3OC[C@@H]1[C@@H]2c1ccccc1 (some centres undefined) | . | -7.2% | . | 15.6 | -24.6% | -19.4%
CCCN(CCC)CCCNC(=O)c1cn(CC)c2ccc(S(=O)(=O)N(C)C3CCCCC3)cc2c1=O | -1.9%[46.1 µM] | -16.2% | 5.6%[46.1 µM] | -81.5*! | 7.8% | -19.1%
Cc1ccc(C(C)NC(=S)NCc2ccc(F)cc2)cc1C (centres undefined) | . | . | . | -82.4* | 2.1% | .
O=C(Nc1ccc(Cl)cc1)/C(=C/c1cccc(O)c1)c1nc2ccccc2s1 | ? | 10µM* | ? | -97.9* | 10µM* | 11.2µM*
COc1ccc(-c2nn(C)c3sc(C(=O)NCc4ccco4)cc23)cc1OC | 0.0% | -5.0% | -0.6% | 12.9 | -11.8% | -16.9%
CCCCN1C(=S)NC[C@@H]1Cc1ccc(O)cc1 | . | -3.9% | . | 14.1 | -3.2% | -13.5%
Cc1cc(C)nc(N2CCC(C(=O)NCc3ccco3)CC2)n1 | -5.7% | . | 0.1% | -16.5 | -13.1% | .
COc1ccc(/C=C/c2nccc3c2[nH]c2ccccc23)cc1 | . | -9.0% | . | . | . | 17.4%
O=C1c2cccc3cc([N+](=O)[O-])cc(c23)C(=O)N1CCN1CCCC1 | ? | ? | 3.98µM* | -100.2* | -0.7% | 0.316µM*
COc1ccc(Nc2cc(C)c3ccccc3n2)cc1 | -10.2%[46.1 µM] | -10.7% | ? | 57.2 | 12.3% | -26.0%
CSc1ccc(Cn2nnc(C(=O)Nc3ccc(C)cc3Cl)c2N)cc1 | -5.7%[46.1 µM] | -29.8% | 11.5%[46.1 µM] | -78.2* | 64.4% | -16.3%
Cc1cccc(C(=O)N[C@H](C(=O)Nc2nnc(C3CC3)s2)C(C)C)c1 | 8.4% | -13.7% | 19.7% | -19.0 | 0.0% | -14.1%
O=C(Nc1ccccc1C(=O)OCc1cc(=O)n2nc(C3CC3)sc2n1)c1cccc(F)c1 | 18.1%[46.1 µM] | -7.2% | . | 16.7 | -21.1% | -7.3%
Cn1c(NCc2c(O)ccc3ccccc23)nc2ccccc21 | 10.7% | . | 20.6µM* | 47.0 | ? | .
COc1ccc(/C=C2\SC(=S)N(CCC(=O)Nc3ccccc3C(=O)O)C2=O)cc1 | -10.6%[46.1 µM] | -2.6% | 5.1%[46.1 µM] | -28.2 | -9.9% | -8.0%
COc1cc(=O)n2c(c1C(=O)N(C)Cc1nonc1C)CCN(Cc1cc(C)c(C)cc1C)CC2 | . | -23.3% | . | . | -13.5% | -2.2%
Oc1ccc(/C=N/Nc2cccc3cccnc23)c(O)c1 | ? | -23.3% | ? | -21.7 | . | ?
Cc1nn(C)cc1NC(=O)Cn1nc(C(F)(F)F)cc1C1CC1 | 4.3% | -12.6% | 5.7% | -18.0 | -23.1% | -7.7%
CCOc1ccc(C2=C(C(=O)CC)Sc3nncn3N2C(=O)CC)cc1 | ? | ? | . | -100.9* | ? | ?
Cc1ccc(-n2c(C)cc(/C=C3/C(=O)NC(=O)N(C)C3=O)c2C)cc1 | 9.5% | -12.0% | -1.0% | -4.6 | 13.4% | -12.4%

High-throughput results as filed in PubChem BioAssay.
